Shown are actives, neighbours in structure and some others; about 4% of the full set was active somewhere.
HIF-2a inh – HIF-2a reporter inhibitors, primary screen, luminescence, 786-0 RCC cells. 786-0 RCC cells HIF-2a reporter, luciferase luminescence, overnight. inhibition, % at 18.8 µM. hit rate 0.72% among 360,000. AID 624352, 2012;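 active means inhibition of the luminescence signal of 40% or more relative to plate controls, in a single-dose primary screen at 18.75 µM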
TWEAK-Fn14 inh – inhibitors of TWEAK-Fn14 signaling, primary screen, luciferase reporter cells, uHTS. inhibition, % at 10 µM. hit rate 2% among 360,000. TWEAK-stimulated Fn14 reporter cells, luciferase luminescence, 8 h; in the data active means inhibition above about 50%
KKLEB tox – cytotoxicity in KKLEB CF airway cells, primary screen, cytotoxicity control for CF NF-kB inhibitor project, cell-based, uHTS, fluorescence assay plates. activity change (cytotoxicity), % at 5 µM. KKLEB CF airway cells viability, ATPlite luminescence, overnight; stronger effect = lower value; cells stimulated with P. aeruginosa culture filtrate. hit rate 0.36% among 360,000;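 active means corrected activity change at or below -50% at 5 µM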
CF NFkB block – inhibitors of PAF-induced NF-kB signaling, primary screen, cell-based, GFP fluorescence, uHTS; inhibition, % at 5 µM; KKLEB NF-kB-GFP reporter, GFP fluorescence overnight; hit rate 0.86% among 360,000;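 active means at least 50% inhibition at 5 µM, scaled per plate between neutral and stimulator controls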;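 further: PAF is a Pseudomonas aeruginosa culture filtrate used as stimulus; plate controls were PAF-stimulated DMSO wells for no effect and unstimulated DMSO wells for full effect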
Peg3 prom inh – Peg3 promoter-driven luciferase inhibitors, primary screen, cell-based, HeLa, luciferase luminescence; HeLa PEG-Prom luciferase reporter, overnight; inhibition, % at 20 µM; hit rate 1.7% among 360,000; AID 588405, 2011;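 active means inhibition of at least 50% at 20 µM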
TROY signal inh – inhibitors of TROY-driven NF-kB signaling, primary screen, Q293 LMP1-TROYcd cells, NF-kB luciferase, uHTS; Q293 LMP1-TROYcd NF-kB luciferase reporter, 4 h; inhibition, % at 10 µM; hit rate 0.98% among 360,000; AID 1347056, 2019;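 active means compounds whose plate-normalised and pattern-corrected inhibition of the luciferase reporter signal at the single screening dose is 50% or more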
Active calls of the source: *; nt = no result given.

SMILES	HIF-2a inh	TWEAK-Fn14 inh	KKLEB tox	CF NFkB block	Peg3 prom inh	TROY signal inh
Cc1ccc(CN2C(=O)C(=O)c3cc(C)ccc32)cc1	-23.7	-8.8	5.6	2.6	-12.0	-9.7
CCN(CC)S(=O)(=O)c1cccc(NC(=O)c2ccc(-n3nc(C)cc3C)cc2)c1	1.3	60.3*	22.4	-27.3	19.0	47.7
O=C(c1ccc(S(=O)(=O)Cc2cc(F)ccc2F)c([N+](=O)[O-])c1)N1CCCC1	-3.0	45.6	-12.3	18.7	29.1	16.8
CNc1ccc(/C=C2\CSc3ccccc3C2=O)cc1[N+](=O)[O-]	-113.4	83.3*	3.2	26.3	-32.3	62.2*
COc1ccc(/C=C2\SC(=NCc3ccccc3)NC2=O)cc1	-19.2	14.3	-39.2	31.5	-18.7	6.5
CC(=O)c1cccc(Nc2nc(-c3cccc([N+](=O)[O-])c3)cs2)c1	-195.7	38.7	3.7	-48.2	-191.4	-23.7
O=C(/C=C/c1ccccc1Br)c1ccc2c(c1)OCO2	-230.6	27.2	-3.9	-1.4	-106.1	-4.4
CN(C)c1ccc2c(=O)cc[nH]c2c1	-5.7	3.0	1.7	19.6	-3.9	4.7
CCN1CCN(c2cc(-c3ccccc3)nc3cc(-c4cccc(F)c4)nn23)CC1	-68.3	28.8	-6.1	17.8	11.3	6.4
CCCCSC(=S)NC1CCS(=O)(=O)C1 (centres undefined)	31.8	57.2*	-10.9	40.4	18.1	16.1
CC(=O)c1c(Nc2ccc3c(c2)OCCO3)oc(C)cc1=O	-49.9	69.9*	4.7	-21.9	-68.9	38.7
COc1ccc(C(=O)N2CCN(c3ncnc4c(-c5ccccc5)nsc34)CC2)cc1	-7.6	15.6	8.4	-7.0	-18.3	6.3
CCOC(=O)/C=C(\C)Sc1cc(O)c2ccccc2c1O	0.2	95.9*	-42.7	88.5*	37.5	31.4
CCOC(=O)C1=C(c2ccccc2)NC(N)=NC1c1ccc(OCc2ccc(C(=O)OC)cc2)cc1 (centres undefined)	-2.5	0.7	-34.5	24.3	103.6*	6.1
CC(C)c1cccc(C(C)C)c1NC(=O)OC1CCCCC1	16.8	-1.7	-7.9	16.1	12.6	58.3*
O=C(O)c1ccc(CSc2nc3ccc(N4C(=O)C5C6C=CC(C6)C5C4=O)cc3s2)cc1 (centres undefined)	31.1	51.1*	1.7	-2.4	5.6	34.4
O=S(=O)(c1ccc(Cl)cc1)c1cnc2ccccc2n1	14.2	58.6*	-29.5	47.8	44.4	12.6
O=C(N1CCCCC1)N1CCN(C(c2ccccc2)c2ccccc2)CC1	17.2	26.6	11.6	7.1	18.6	-14.2
Cc1c(C(=O)NCCC#N)sc(=O)n1Cc1ccc(C(=O)N(C)C)cc1	5.5	-0.3	-17.7	12.9	7.8	-6.9
O=[N+]([O-])c1ccc2[nH]cc(S(=O)(=O)N3CCN(c4cccc(Cl)c4)CC3)c2c1	6.6	17.9	0.8	12.9	60.0*	38.9
Cn1c(CNc2ccc(O)cc2)nc2ccccc21	-81.1	16.6	-4.3	-0.5	-36.5	-23.3
Cc1ccc(S(=O)(=O)c2ccc(C)cc2)cc1	-6.8	0.4	2.0	7.7	3.3	-7.0
CCN(CC(=O)NC(C)(C)C)C(=O)c1ccccc1SCC(=O)NC1CCCCCCC1	-0.3	5.9	24.4	-28.6	11.3	13.8
CCCCN1CCN=C1N(C)C	-0.3	5.5	6.3	-2.2	-13.1	-2.4
COc1cc([N+](=O)[O-])cc(/C=N/NC(=O)c2ccc(NC(=O)c3ccc(C)cc3)cc2)c1O	28.2	70.4*	-75.3*	82.0*	46.9	-0.9
SMILES	HIF-2a inh	TWEAK-Fn14 inh	KKLEB tox	CF NFkB block	Peg3 prom inh	TROY signal inh
O=C(COc1ccc(Br)cc1Cl)NC(=S)Nc1ccccn1	-182.5	63.8*	-10.4	14.0	-222.3	69.2*
O=C(NCCc1ccc(O)cc1)c1[nH]c(C(F)(F)F)nc1-c1ccccc1	6.0	11.5	-10.9	21.2	9.1	7.7
Cc1onc(-c2ccccc2)c1CNC(=O)Nc1ccc(C(F)(F)F)cc1	26.4	8.6	-9.1	-1.9	26.5	50.4*
COc1cccc(OCc2ccc(C(=O)NCC3CCCO3)cc2)c1 (centres undefined)	-8.2	62.8*	6.6	4.9	-20.1	52.5*
COc1ccc(Cc2nnc(N/N=C/c3ccc(Br)cc3)[nH]c2=O)cc1OC	15.6	-12.9	-15.5	8.4	-0.1	14.3
O=C(/C=C/c1ccc(OCCCF)cc1)Nc1ccnc(-c2cccnc2)n1	-35.4	27.4	12.7	-25.7	-7.4	51.6*
COc1ccc(/C(C)=N/OCC(=O)N=Nc2c(O)[nH]c3ccc(Br)cc23)cc1	-10.0	9.3	-52.7*	46.6	3.0	17.3
COc1cccc(-c2ncc3ccccc3c2COC(=O)c2ccco2)c1	-22.0	0.5	-6.8	4.3	-32.4	-21.2
COc1ccccc1/C=C/C(=O)c1cc(Br)ccc1OC(=O)c1ccco1	87.2*	40.9	-14.6	11.4	19.0	42.8
COc1cccc(C2=NO[C@@H]3C(=O)N(c4ccc5c(c4)OCCO5)C(=O)[C@H]23)c1OC	25.9	77.3*	12.7	-3.0	22.2	68.9*
COc1ccc2[nH]cc(CCNC(=O)/C=C/[C@H]3O[C@@H](n4cc(C)c(=O)[nH]c4=O)C[C@@H]3O)c2c1	15.1	3.4	14.8	-6.3	10.1	3.4
Cc1ccc(-n2nc(C)c3c(C)c(CCC(=O)Nc4ccc(CN5CCCC5)cc4)c(C)nc32)cc1	-0.6	-51.3	-14.4	26.8	68.0*	-31.2
O=[N+]([O-])c1ccc(O)c(N=Cc2sc3ccccc3c2O)c1	-129.5	75.9*	-13.6	8.6	-55.4	75.8*
CCc1ccc(-c2cc(C)no2)cc1S(=O)(=O)N1CC(=O)Nc2ccccc21	0.9	-12.1	-2.2	2.8	-0.8	-20.5
CC(Cl)C(=O)NC(=O)NC12CC3CC(CC(C3)C1)C2 (centres undefined)	4.0	4.3	1.5	-35.9	29.0	-0.4
COc1ccc(-c2cc(-c3ccccc3)nc(SC(C)C(=O)O)c2C#N)cc1 (centres undefined)	20.7	-11.8	11.8	5.4	27.0	0.0
CCOC(=O)c1cc(NC(=O)N(C)C2CCCCC2)c(C)nc1C	3.1	-9.1	3.3	-2.5	4.8	-6.7
CC(C)(C)C(=O)COC(=O)c1c2c(nc3ccccc13)CCC2	-14.1	-6.7	4.2	-1.3	-6.2	-12.7
Cc1cc(N=Nc2ccc(C)c(N=Nc3cc(C)c(N)cc3N)c2)c(N)cc1N	-76.4	69.1*	1.1	-9.7	-51.2	49.1
Brc1csc(/C=N/Nc2nc3ccccc3s2)c1	-242.3	30.2	-6.4	-37.9	-274.4	-11.2

Screening data: PubChem, Sanford-Burnham Center for Chemical Genomics
